Assay outcomes: PubChem, National Center for Advancing Translational Sciences (NCATS)
Shown are actives, neighbours in structure and some others; about 0.31% of the full set was active somewhere.
TRPV1 potentiator: HTS Assay for Compounds that Act as Potentiators of the Vanilloid Receptor 1. AID 540277, 2011. potentiation, % at 8.33 µM. actives 0.02% (n = 320,000). TRPV1-expressing cells, Fluo-8 calcium influx, capsaicin EC20 potentiation; in the data active means potentiation above about 80%; inconclusive means between about 30% and that limit
Target sequence (Q8NER1 whole entry, looked up): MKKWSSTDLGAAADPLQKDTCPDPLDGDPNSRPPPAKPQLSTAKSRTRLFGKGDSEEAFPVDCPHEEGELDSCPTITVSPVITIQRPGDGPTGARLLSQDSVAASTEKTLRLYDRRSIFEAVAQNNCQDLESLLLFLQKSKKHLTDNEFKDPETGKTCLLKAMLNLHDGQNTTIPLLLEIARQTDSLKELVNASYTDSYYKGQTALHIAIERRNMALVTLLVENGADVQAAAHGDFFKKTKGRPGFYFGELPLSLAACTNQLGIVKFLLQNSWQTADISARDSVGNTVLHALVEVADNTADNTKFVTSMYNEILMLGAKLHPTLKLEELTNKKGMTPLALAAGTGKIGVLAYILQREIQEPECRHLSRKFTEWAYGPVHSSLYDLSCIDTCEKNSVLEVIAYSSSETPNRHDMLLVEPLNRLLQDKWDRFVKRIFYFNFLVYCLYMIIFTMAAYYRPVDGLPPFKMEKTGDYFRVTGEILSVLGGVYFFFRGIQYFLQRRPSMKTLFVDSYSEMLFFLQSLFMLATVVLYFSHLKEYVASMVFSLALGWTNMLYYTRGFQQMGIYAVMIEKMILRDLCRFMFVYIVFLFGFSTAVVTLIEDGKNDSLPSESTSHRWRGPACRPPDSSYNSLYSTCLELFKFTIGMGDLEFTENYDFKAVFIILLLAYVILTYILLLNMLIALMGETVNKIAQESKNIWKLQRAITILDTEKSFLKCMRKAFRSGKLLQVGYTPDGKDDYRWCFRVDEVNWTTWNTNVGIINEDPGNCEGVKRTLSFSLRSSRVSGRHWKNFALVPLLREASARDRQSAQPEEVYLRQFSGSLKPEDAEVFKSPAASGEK
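Fluo-8 calcium influx in TRPV1-expressing cells, kinetic read (ex 480/em 520 nm). Compound added and read 3 min for agonist activity, followed by capsaicin at EC20 final and 2 min further read for enhancement.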
TRPML1 blocker: qHTS for Inhibitors of the Human Mucolipin Transient Receptor Potential 1 (TRPML1) | Mucolipin-1 (Homo sapiens), Q9GZU1 | TRPML1-inducible cells, Ca2+ dye fluorescence, FDSS; active compounds read low; inhibition of EC80 agonist-evoked calcium signal | activity change, negative = inhibition, % (no concentration beside the values) | actives 0.02% (n = 390,000) | AID 624415, 2012; in the data active means activity change below about -50%; inconclusive means between about -30% and that limit;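 further: stimulus is agonist 54-4 at its EC80 concentration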
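TRPML1-DL cells, Tet-induced overnight (~16 h, 37 °C) at 1,500 cells/well, were loaded with Ca8 no-wash dye plus quencher for 45-90 min at room temperature. Compounds were pinned during FDSS kinetic reading; agonist 54-4 at EC80 (4 uM final) then added.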
TRPML1 agonist: qHTS for Agonists of the Human Mucolipin Transient Receptor Potential 1 (TRPML1). TRPML1-expressing cells, Ca2+ dye fluorescence, FDSS. activation, % (test concentration not listed). actives 0.12% (n = 410,000). AID 624414, 2012; in the data active means activation above about 50%; inconclusive means mostly about 30% to 49%
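Kinetic FDSS Ca2+ read in Tet-induced TRPML1-DL cells (ABD Ca8 dye plus quencher, 45-90 min RT loading): baseline, then compound, then 110 s agonist window; EC80 agonist 54-4 at 4uM final added afterwards for a 110 s antagonist window.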
TRPV1 ag: HTS Assay for Compounds that Act as Agonists of the Vanilloid Receptor 1. TRPV1-expressing cells, Fluo-8 calcium influx, agonist mode. activation, % at 8.33 µM. actives 0.19% (n = 320,000); in the data active means activation above about 80%; inconclusive means between about 30% and that limit
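Cells expressing TRPV1 were dye-loaded with Fluo-8 and read kinetically: 10 s baseline, 3 min after compound (agonist portion), then 2 min after EC20 capsaicin (allosteric enhancer portion). Calcium-bound dye fluorescence at 480/520 nm.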
Hits are given with their value; – = inactive; ? = inconclusive; · = no result shown.

SMILES	TRPV1 potentiator	TRPML1 blocker	TRPML1 agonist	TRPV1 ag
Cc1cccc(N2C(=O)CS(=O)(=O)C23C(=O)N(Cc2c(F)cccc2Cl)c2ccccc23)c1 (centres undefined)	·	–	–	·
CCOC(=O)c1cccc(NC(=O)Cn2c(=O)nc(-c3ccccc3)c3ccccc32)c1	·	–	–	·
CC(C)NC(=O)c1ccc2c(=O)n(CC3CCCO3)c(=S)[nH]c2c1 (centres undefined)	143	–	–	–
Cc1ccc2nc(NC(=O)c3ccc4ncsc4c3)sc2c1	–	–	–	?
COc1ccc(CNC(=O)CN2C(=O)CCn3nc(-c4cn(C)c5ccccc45)cc32)cc1	·	–	–	·
CC(C)c1ccc(/C=C2\SC(N3CCOCC3)=NC2=O)cc1	–	–	–	?
O=C(Nc1cccc([N+](=O)[O-])c1)c1cccc(C(=O)Nc2cccc([N+](=O)[O-])c2)c1	–	–	–	–
COc1ccc(CN(C2CCCCC2C)S(=O)(=O)c2ccc(S(=O)(=O)N(C)C)cc2)cc1OC (centres undefined)	–	–	133.9	–
CCN(CC)c1ccc2cc(C=O)c(=O)oc2c1	–	–	113	?
O=c1oc2c(O)cccc2cc1-c1nc2ccccc2[nH]1	–	–	–	85
Cc1cc(-n2c(C)nc3ccccc3c2=O)ccc1NC(=O)c1cccc([N+](=O)[O-])c1C	·	–	–	·
O=C(NC(NC(=S)N1CCOCC1)C(Cl)(Cl)Cl)c1ccc(Cl)cc1 (centres undefined)	–	?	–	83
Cc1cnc2c(C)ccc(C)c2c1/C=C/c1ccc(N(C)C)cc1	·	·	–	·
CCC(C)c1ccc(NC(=O)N2CCOCC2)cc1 (centres undefined)	–	–	–	93
COc1ccc(-c2nc3ccc(C)cn3c2NCc2ccc3c(c2)OCO3)cc1	–	–	–	81.2
CN(CC(=O)NCc1ccccc1Cl)S(=O)(=O)c1ccc2c(c1)c(=O)n(C)c(=O)n2C	·	–	–	·
CC(C)(C)c1ccc(/C=C/C(=O)N2CCCCC2)cc1	–	–	–	94
CCOCCCn1c(=S)[nH]c2cc(C(=O)NCCCN(CC)CC)ccc2c1=O	105	–	–	–
Cc1ccc(NC(=O)c2ccc(S(=O)(=O)N3CCCC3)cc2)cc1	·	–	–	·
O=C(NC(=S)NNC(=O)c1cccs1)c1ccccc1	–	–	–	–
O=C(Nc1ccc(Br)cc1)c1ccc2ncsc2c1	–	–	–	?
C/C(=N\Nc1ccc([N+](=O)[O-])cc1[N+](=O)[O-])c1ccc(-n2nncc2C(C)(C)C)cc1	–	–	76	–
O=C(Cc1ccccc1)NCCSCc1ccccc1	–	–	–	–
Cc1ccc(S(=O)(=O)N2C[C@@H]3[C@H]4CC[C@H](C4)[C@@H]3[C@@H](C)[C@@H]2C2CCCCC2=O)cc1 (some centres undefined)	·	–	92	·
Cc1cccc(-n2ncc(C(=O)N3CCN(Cc4ccccc4)CC3)c2C2CCN(C(=O)OC(C)(C)C)CC2)c1	·	–	51	·
SMILES	TRPV1 potentiator	TRPML1 blocker	TRPML1 agonist	TRPV1 ag
Cc1cccc(NC(=O)c2ccc3c(c2)OCCO3)c1	–	–	–	–
Oc1ccc(Br)cc1C1C=C(c2ccc3c(c2)OCO3)NC(c2cccc(F)c2)N1 (centres undefined)	–	–	–	?
CCCn1c(N2CCN(C(=O)Nc3ccc(Cl)cc3)CC2)nc2ccccc21	–	–	–	80.9
CN(C)c1ccc(/C=C/c2ccnc3c(Cl)ccc(Cl)c23)cc1	·	·	63.8	·
O=C(C1=C[C@@H](c2ccccc2)C[C@@H](OCc2ccc(CO)cc2)O1)N1CCCCCCC1	–	–	–	88.2
N#Cc1ccc(NC(=O)CCc2ccc(S(=O)(=O)N3CCOCC3)cc2)cc1	–	–	–	101.6
CCOc1ccc(CCNC(=O)C(CC(C)C)N2Cc3ccccc3C2=O)cc1OCC (centres undefined)	·	–	–	·
CCCCN(C(=O)c1ccc(S(=O)(=O)N(C)C)cc1)c1nc2ccccc2s1	–	–	–	–
CCCOc1ccc(C(=O)NNC(=S)NC(=O)c2cccs2)cc1	–	–	53	–
COc1ccc(F)cc1-c1cc(C(=O)Nc2ccc(NC(C)=O)cc2)[nH]n1	·	·	–	·
Cc1ccc(S(=O)(=O)N2CCc3cc(C(=O)Nc4ccc(C)c(C)c4)ccc32)cc1	·	–	–	·
CCC(C)c1ccc(NC(=S)NCc2ccccc2OC)cc1 (centres undefined)	–	–	–	83.2
O=C(Cn1c(SCC(=O)Nc2ccc(F)cc2)nc2ccccc21)NCc1ccc(Cl)cc1	·	–	–	·
CCN(CC)c1ccc(/C=C/C(=O)c2ccc(Br)cc2)cc1	–	–	88	123
CC(C)NC(=S)NC(c1ccccc1)(c1ccccc1)c1ccccc1	–	–	70	?
CCc1c(C)nc(SCC(=O)CC(=O)OC(C)C)c(C#N)c1C	–	–	51	–
CC(=O)N1CCCc2cc(S(=O)(=O)N(Cc3ccccc3)C(C)C)ccc21	·	–	–	·
CCCCCCC[n+]1ccc(/C=C/c2c[nH]c3ccccc23)cc1	·	·	63	·
Cc1ccc(C2C(C#N)=C(N)SC(N)=C2C#N)c(C)c1	–	–	64	–
Cc1ccc(S(=O)(=O)Cc2ccc(C(=O)NCCc3ccccc3)o2)cc1	–	–	–	81
COc1ccc(CCNC(=O)CCc2ccc(S(=O)(=O)NC(C)C)cc2)cc1OC	–	–	–	–
O=C(c1cc(-c2ccc(Br)cc2)on1)N1CCOCC1	–	–	–	99
COc1ccc(NC(=O)c2ccc(CN3C(=O)CCn4nc(C)cc43)cc2)c(OC)c1	·	–	–	·
CC(C)n1c(N2CCN(C(=O)Nc3ccc(F)cc3F)CC2)nc2ccccc21	–	–	–	–
O=C(O)CCCC(=O)Nc1nc(-c2ccc(F)cc2)cs1	–	–	–	–
SMILES	TRPV1 potentiator	TRPML1 blocker	TRPML1 agonist	TRPV1 ag
CCOC(=O)C1(CC2CCCCO2)CCN(Cc2cc3ccccc3[nH]2)CC1 (centres undefined)	–	–	95	?
CN1CCSc2ccc(C(=O)Nc3cccc(F)c3)cc21	–	?	–	?
O=c1oc2cc(O)ccc2cc1-c1nc2c(s1)CCc1ccccc1-2	–	–	83	83
O=C(/C=C/c1cccs1)Nc1ccncc1	–	–	–	?
O=C(COc1ccccc1C(=O)Nc1ccccc1)Nc1cccc(Br)c1	·	·	–	·
CCc1ccc(NC(=O)c2ccc3ncsc3c2)cc1	–	·	·	85.7
CCCOc1ccc(/C=C/c2[nH]c(=O)[nH]c(=O)c2[N+](=O)[O-])cc1OCC	?	–	–	–
CCN(CC)c1ccc(NC(=O)c2ccc3c(c2)OCO3)cc1	–	–	–	83
O=C(Nc1ccc(Cc2ccc(NC(=O)N3CCOCC3)cc2)cc1)N1CCOCC1	–	–	–	–
